Results as given in the supplement of paper PMC9254222.
Over roughly 1,100 compounds, “Wnt reporter firefly/Renilla luciferase ratio relative to plate median” has its median near 1.1; the highest 2% begin near 1.6. This is one part of a sample in which the highest values are shown more often than they occur.

Tested on: HEK293T (UBE3A T485A transfected, BAR Wnt reporter)
Assay: Wnt reporter firefly/Renilla luciferase ratio relative to plate median (fold (linear ratio)); higher = more Wnt/beta-catenin reporter activation
Settings: 24 h
Procedure, shortened: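 Using Fugene 6, HEK293T cells in white 384-well plates (4500 cells/well; DMEM, 10% FBS, 37°C, 5% CO2) were transfected with a BAR firefly luciferase Wnt reporter, TK-Renilla and an expression plasmid. After four hours, robots dosed the chemicals at 0.01–100 uM, and a Dual-Glo luciferase readout followed 24 h later. Per-plate median-centred firefly/Renilla ratios gave Wnt activity, while per-plate median-centred raw Renilla signals gave cell health. Four biological replicates were averaged.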

Compound | Wnt reporter firefly/Renilla luciferase ratio (concentration: 0.1 uM) | Wnt reporter firefly/Renilla luciferase ratio (concentration: 1 uM) | Wnt reporter firefly/Renilla luciferase ratio (concentration: 10 uM) | Wnt reporter firefly/Renilla luciferase ratio (concentration: 100 uM) | Wnt reporter firefly/Renilla luciferase ratio (concentration: 0.01 uM)
CN(C)c1ccccc1 [N,N-Dimethylaniline] | 1.11 | 1.11 | 0.912 | 1.02 | –
Cc1ccc([N+](=O)[O-])cc1 [4-Nitrotoluene] | 0.766 | 0.567 | 0.741 | 0.771 | –
C=C(C)C(=O)[O][Sn]([CH2]CCC)([CH2]CCC)[CH2]CCC [Tributyltin methacrylate] | 0.639 | 0.638 | 0.679 | – | –
Cn1sc(Cl)cc1=O [5-Chloro-2-methyl-3(2H)-isothiazolone] | 1.28 | 1.07 | 1.07 | 0.458 | –
CCOP(=O)(OCC)Oc1nc(Cl)c(Cl)cc1Cl [Chlorpyrifos oxon] | 0.876 | 1.02 | 0.861 | 0.591 | 0.967
Cc1ccc(N)cc1 [4-Methylaniline] | 1.14 | 1.18 | 1.34 | 1.79 | –
CC(C)Nc1nc(Cl)nc(NC(C)C)n1 [Propazine] | 1.1 | 1.01 | 1.03 | 1.11 | 1.55
CC(C)(C)c1ccc(O)cc1 [4-tert-Butylphenol] | 0.97 | 1.1 | 0.863 | 1.21 | –
CCCCCCCc1ccc(O)cc1 [4-Heptylphenol] | 0.655 | 0.978 | 1.2 | 1.01 | –
c1ccc(OP(Oc2ccccc2)Oc2ccccc2)cc1 [Triphenyl phosphite] | 0.971 | 1.06 | 1 | 1.26 | –
O=[N+]([O-])c1ccc(Cl)cc1 [1-Chloro-4-nitrobenzene] | 1.04 | 1.2 | 1.02 | 1.38 | –
O=C(O)C1C(C(=O)O)C2(Cl)C(Cl)=C(Cl)C1(Cl)C2(Cl)Cl (configuration not stated) [Chlorendic acid] | 0.978 | 1.1 | 0.935 | 1.03 | –
Cc1ccc([N+](=O)[O-])cc1C [1,2-Dimethyl-4-nitrobenzene] | 0.844 | 1.17 | 1.19 | 1.42 | –
CC(C)N1C(=O)c2ccccc2NS1(=O)=O [Bentazone] | 0.947 | 0.964 | 0.949 | 0.329 | 1.46
CCCCOC(=O)c1ccccc1C(=O)OCCCC [Dibutyl phthalate] | 0.942 | 0.947 | 1.05 | 0.275 | 0.897
C[C@]12CCC(=O)C=C1CC[C@@H]1[C@@H]2CC[C@]2(C)C(=O)CC[C@@H]12 [4-Androstene-3,17-dione] | 1.04 | 1.01 | 1.12 | 0.219 | –
CCCC(=NOCC)C1=C(O)CC(CC(C)SCC)CC1=O (configuration not stated) [Sethoxydim] | 1.07 | 1.15 | 1.2 | 0.758 | 1.27
CCNc1nc(NC(C)C)nc(SC)n1 [Ametryn] | 0.725 | 0.813 | 1.29 | 0.791 | 0.686
